Data on one sequence can be found in article PMC7862700, “An all-to-all approach to the identification of sequence-specific readers for epigenetic DNA modifications on cytosine”.

Common to all, as to test: DAPPL (digital affinity profiling via proximity ligation, sequencing); 10 mM Tris-HCl pH 7.5, 50 mM NaCl, 1 mM DTT, 4% glycerol, room temperature, 30 min; GST-TFs on glutathione beads, 16-mer random dsDNA library, 0.1% formaldehyde crosslink after washing; high values mean tight binding
The target in one assay is T1, FLI1 (Homo sapiens, UniProt Q01543 1-452).
T1 sequence: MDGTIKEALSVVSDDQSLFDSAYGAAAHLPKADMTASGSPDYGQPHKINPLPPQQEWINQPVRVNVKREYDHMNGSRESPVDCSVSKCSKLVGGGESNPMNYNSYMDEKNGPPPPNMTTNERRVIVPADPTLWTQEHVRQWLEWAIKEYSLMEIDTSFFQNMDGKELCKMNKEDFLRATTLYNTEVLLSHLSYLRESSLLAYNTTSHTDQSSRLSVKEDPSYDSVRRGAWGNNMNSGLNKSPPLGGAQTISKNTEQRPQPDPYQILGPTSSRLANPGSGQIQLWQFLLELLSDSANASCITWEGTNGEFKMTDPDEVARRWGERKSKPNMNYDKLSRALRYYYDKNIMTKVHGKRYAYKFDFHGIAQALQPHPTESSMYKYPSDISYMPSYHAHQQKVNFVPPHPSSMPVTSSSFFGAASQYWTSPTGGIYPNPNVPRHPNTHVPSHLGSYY
Particulars: protein: recombinant; tags: N-terminal GST; dsDNA, one strand shown. The essentials:
(§1)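 The binding signal reported is, for every hexamer, its read frequency for a factor over its read frequency for the tag-only sample. Reads came from pools of yeast-expressed, GST-fused human transcription factors on glutathione beads, barcoded with DNA and mixed with that sample, which were incubated with 200 nmole of a random double-stranded 16-mer DNA library in Tris/NaCl/DTT/glycerol buffer at room temperature for 30 min. After washing, the pools were crosslinked with 0.1% formaldehyde, proximity-ligated with BsaI/T4 ligase for 1 h at 37 °C, PCR-amplified and sequenced on an Illumina NextSeq500.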

The target of the next assay is T2, ELK1 (Homo sapiens, UniProt P19419 1-428).
T2 sequence: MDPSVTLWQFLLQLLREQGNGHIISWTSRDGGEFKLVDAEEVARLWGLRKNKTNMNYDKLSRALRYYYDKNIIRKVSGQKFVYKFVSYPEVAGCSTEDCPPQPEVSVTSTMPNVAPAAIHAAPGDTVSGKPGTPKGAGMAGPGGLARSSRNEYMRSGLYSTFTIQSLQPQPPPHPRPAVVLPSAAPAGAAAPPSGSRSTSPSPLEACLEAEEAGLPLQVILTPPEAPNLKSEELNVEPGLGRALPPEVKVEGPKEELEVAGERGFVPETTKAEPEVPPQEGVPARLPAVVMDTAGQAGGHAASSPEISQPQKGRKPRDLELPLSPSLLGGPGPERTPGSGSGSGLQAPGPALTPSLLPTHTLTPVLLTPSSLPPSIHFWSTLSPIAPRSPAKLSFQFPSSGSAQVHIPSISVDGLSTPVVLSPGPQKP
The conditions noted are these: protein: recombinant; tags: N-terminal GST; dsDNA, one strand shown. Summed up:
as §1

In a further assay the target is T3, GABPA (Homo sapiens, UniProt Q06546 1-454).
T3 sequence: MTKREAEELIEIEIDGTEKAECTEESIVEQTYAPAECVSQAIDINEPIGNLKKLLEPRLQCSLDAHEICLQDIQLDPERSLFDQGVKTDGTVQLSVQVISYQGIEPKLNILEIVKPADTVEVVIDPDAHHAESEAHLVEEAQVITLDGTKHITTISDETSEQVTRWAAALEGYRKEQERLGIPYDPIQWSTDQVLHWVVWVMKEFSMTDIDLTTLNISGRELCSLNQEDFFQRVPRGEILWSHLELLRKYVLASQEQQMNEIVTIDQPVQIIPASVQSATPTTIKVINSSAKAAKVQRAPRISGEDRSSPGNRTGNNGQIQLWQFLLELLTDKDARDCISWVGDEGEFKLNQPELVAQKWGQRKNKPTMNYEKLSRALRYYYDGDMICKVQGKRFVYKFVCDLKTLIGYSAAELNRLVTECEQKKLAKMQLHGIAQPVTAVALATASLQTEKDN
Particulars: protein: recombinant; tags: N-terminal GST; dsDNA, one strand shown. The essentials: as §1

In the next assay the target is T4, ERG (Homo sapiens, UniProt P11308 1-479).
T4 sequence: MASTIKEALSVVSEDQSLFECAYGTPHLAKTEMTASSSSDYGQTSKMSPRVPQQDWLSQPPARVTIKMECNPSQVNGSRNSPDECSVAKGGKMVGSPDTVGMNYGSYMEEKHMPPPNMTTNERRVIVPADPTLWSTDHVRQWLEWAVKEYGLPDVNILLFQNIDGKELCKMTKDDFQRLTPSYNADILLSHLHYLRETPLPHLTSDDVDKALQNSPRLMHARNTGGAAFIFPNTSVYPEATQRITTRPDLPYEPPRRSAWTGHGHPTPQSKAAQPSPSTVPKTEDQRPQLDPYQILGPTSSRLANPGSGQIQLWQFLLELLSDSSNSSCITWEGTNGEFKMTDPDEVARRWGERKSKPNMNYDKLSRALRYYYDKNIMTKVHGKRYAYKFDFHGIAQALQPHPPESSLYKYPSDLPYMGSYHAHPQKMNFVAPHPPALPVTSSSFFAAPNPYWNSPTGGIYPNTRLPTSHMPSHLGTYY
The conditions noted are these: protein: recombinant; tags: N-terminal GST; dsDNA, one strand shown. The essentials: as §1

Another assay has as its target ELF1 (Homo sapiens, UniProt P32519 1-619). Particulars: protein: recombinant; tags: N-terminal GST; dsDNA, one strand shown. Summed up:
as §1

Another assay addresses T5, EHF (Homo sapiens, UniProt Q9NZC4 1-300).
T5 sequence: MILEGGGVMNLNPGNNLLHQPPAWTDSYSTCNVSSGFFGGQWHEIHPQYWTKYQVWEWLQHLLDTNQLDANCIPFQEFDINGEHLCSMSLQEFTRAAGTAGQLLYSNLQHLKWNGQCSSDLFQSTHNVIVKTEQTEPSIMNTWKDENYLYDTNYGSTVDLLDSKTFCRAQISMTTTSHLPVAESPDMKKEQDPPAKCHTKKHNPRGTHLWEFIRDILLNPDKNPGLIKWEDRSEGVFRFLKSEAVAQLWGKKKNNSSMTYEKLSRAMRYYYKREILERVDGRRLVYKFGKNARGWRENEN
The conditions noted are these: protein: recombinant; tags: N-terminal GST; dsDNA, one strand shown. Summed up: as §1

For another assay, the target named is SPI1 (Homo sapiens, UniProt P17947 1-270). The conditions noted are these: protein: recombinant; tags: N-terminal GST; dsDNA, one strand shown. Summed up:
as §1

A further assay has as its target SPIB (Homo sapiens, UniProt Q01892 1-262). The conditions noted are these: protein: recombinant; tags: N-terminal GST; dsDNA, one strand shown. Summed up: as §1
The target in a further assay is T6, FEV (Homo sapiens, UniProt Q99581 1-238).
T6 sequence: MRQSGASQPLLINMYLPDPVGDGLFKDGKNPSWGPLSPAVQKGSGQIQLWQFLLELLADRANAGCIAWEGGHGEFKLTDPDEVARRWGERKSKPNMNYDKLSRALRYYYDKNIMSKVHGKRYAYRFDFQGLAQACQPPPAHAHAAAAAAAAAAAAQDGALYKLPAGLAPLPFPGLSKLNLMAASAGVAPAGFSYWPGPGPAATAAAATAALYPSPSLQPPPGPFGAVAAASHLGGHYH
The conditions noted are these: protein: recombinant; tags: N-terminal GST; dsDNA, one strand shown. The essentials:
as §1

For another assay, the target named is ETV5 (Homo sapiens, UniProt P41161 1-510). Particulars: protein: recombinant; tags: N-terminal GST; dsDNA, one strand shown. Summed up: as §1
Sequence of ETV5 (P41161 whole entry): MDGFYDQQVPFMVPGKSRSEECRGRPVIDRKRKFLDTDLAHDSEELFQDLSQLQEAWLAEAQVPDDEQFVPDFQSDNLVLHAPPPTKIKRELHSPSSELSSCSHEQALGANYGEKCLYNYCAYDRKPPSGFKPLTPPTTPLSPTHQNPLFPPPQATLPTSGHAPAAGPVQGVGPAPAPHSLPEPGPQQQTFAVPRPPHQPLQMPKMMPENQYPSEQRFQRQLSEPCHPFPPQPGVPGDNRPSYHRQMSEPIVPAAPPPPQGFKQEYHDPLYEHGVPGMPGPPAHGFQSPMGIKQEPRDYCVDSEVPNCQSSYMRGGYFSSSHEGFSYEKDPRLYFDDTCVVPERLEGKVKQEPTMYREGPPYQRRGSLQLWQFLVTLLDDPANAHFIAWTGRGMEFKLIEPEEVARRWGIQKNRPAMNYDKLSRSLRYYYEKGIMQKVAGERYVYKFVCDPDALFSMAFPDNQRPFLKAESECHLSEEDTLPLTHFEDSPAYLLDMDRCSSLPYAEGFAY
Another assay deals with HSF1 (Homo sapiens, UniProt Q00613 1-529). The conditions noted are these: protein: recombinant; tags: N-terminal GST; chain copies: 3; dsDNA, one strand shown. Summed up:
as §1

Another assay addresses T7, SPIC (Homo sapiens, UniProt Q8N5J4 1-248).
T7 sequence: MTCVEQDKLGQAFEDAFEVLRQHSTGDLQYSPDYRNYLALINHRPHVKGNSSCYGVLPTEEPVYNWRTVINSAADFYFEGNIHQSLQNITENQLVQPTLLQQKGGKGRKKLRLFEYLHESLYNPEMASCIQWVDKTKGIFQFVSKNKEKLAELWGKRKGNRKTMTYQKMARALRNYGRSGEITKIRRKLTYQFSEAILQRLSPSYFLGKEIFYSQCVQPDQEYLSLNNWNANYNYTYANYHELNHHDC
Particulars: protein: recombinant; tags: N-terminal GST; dsDNA, one strand shown. Summed up:
as §1

The target of the next assay is ELF4 (Homo sapiens, UniProt Q99607 1-663). The conditions noted are these: protein: recombinant; tags: N-terminal GST; dsDNA, one strand shown. The essentials:
as §1

For the next assay, the target named is T8, ELK4 (Homo sapiens, UniProt P28324-2 1-405).
T8 sequence: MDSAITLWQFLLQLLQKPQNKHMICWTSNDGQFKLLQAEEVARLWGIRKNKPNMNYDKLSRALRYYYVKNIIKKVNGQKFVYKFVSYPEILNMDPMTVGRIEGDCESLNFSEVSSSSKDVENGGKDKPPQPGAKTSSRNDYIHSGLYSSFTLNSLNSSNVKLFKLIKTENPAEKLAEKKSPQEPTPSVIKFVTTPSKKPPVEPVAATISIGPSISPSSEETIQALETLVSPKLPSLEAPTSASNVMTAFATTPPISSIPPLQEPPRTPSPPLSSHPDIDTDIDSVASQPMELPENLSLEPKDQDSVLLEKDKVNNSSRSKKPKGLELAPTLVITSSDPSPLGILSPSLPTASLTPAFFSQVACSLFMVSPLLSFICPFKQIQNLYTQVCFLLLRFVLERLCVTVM
Particulars: protein: recombinant; tags: N-terminal GST; dsDNA, one strand shown. The essentials: as §1

The target of the next assay is T9, ETV2 (Homo sapiens, UniProt O00321 1-342).
T9 sequence: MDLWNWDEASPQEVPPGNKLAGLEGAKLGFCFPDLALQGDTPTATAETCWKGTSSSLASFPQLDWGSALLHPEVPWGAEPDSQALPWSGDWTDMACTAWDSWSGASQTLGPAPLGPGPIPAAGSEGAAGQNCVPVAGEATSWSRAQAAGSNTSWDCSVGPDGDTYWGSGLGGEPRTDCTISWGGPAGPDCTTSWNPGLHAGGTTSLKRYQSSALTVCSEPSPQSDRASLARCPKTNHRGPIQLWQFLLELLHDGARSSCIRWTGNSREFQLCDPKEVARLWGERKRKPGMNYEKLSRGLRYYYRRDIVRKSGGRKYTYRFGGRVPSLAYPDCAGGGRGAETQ
Particulars: protein: recombinant; tags: N-terminal GST; dsDNA, one strand shown. The essentials: as §1

The next assay addresses T10, ELF3 (Homo sapiens, UniProt P78545 1-371).
T10 sequence: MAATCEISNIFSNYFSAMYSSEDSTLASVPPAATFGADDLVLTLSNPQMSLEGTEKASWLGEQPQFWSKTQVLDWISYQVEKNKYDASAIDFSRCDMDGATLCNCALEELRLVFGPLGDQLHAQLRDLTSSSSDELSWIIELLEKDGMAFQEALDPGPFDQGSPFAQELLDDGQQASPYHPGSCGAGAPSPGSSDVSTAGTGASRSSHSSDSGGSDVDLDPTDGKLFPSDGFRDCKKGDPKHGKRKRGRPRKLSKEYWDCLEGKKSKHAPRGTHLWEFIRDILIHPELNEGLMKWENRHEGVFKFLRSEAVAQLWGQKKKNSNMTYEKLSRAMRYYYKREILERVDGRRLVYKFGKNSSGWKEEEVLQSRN
The conditions noted are these: protein: recombinant; tags: N-terminal GST; dsDNA, one strand shown. Summed up: as §1

For a further assay, the target named is CRX (Homo sapiens, UniProt O43186 1-299). Particulars: protein: recombinant; tags: N-terminal GST; dsDNA, one strand shown. The essentials:
as §1

The target in another assay is ETV1 (Homo sapiens, UniProt P50549 1-477). The conditions noted are these: protein: recombinant; tags: N-terminal GST; dsDNA, one strand shown. The essentials: as §1
Sequence of ETV1 (P50549 whole entry): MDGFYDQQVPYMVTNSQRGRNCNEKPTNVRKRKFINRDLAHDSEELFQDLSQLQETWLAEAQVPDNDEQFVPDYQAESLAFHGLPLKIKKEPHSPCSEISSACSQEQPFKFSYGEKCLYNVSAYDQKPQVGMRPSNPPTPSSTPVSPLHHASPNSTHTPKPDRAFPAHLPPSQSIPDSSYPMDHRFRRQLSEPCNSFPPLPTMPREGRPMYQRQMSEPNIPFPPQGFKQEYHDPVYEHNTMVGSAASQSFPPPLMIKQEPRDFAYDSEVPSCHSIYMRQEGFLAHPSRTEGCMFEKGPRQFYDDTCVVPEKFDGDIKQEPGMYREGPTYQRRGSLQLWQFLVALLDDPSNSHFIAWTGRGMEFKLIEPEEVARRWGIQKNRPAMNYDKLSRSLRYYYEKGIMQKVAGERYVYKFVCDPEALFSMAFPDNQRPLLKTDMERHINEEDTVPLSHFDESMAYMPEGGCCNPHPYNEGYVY

Sequence of SPIB (Q01892 whole entry): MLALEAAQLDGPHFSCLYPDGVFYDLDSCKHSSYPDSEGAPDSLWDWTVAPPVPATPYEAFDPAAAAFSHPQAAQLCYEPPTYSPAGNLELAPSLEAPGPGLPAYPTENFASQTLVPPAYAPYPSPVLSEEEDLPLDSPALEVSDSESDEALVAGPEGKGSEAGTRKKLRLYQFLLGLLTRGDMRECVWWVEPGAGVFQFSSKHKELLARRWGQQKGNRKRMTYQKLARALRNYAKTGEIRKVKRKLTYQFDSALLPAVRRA
Sequence of ELF4 (Q99607 whole entry): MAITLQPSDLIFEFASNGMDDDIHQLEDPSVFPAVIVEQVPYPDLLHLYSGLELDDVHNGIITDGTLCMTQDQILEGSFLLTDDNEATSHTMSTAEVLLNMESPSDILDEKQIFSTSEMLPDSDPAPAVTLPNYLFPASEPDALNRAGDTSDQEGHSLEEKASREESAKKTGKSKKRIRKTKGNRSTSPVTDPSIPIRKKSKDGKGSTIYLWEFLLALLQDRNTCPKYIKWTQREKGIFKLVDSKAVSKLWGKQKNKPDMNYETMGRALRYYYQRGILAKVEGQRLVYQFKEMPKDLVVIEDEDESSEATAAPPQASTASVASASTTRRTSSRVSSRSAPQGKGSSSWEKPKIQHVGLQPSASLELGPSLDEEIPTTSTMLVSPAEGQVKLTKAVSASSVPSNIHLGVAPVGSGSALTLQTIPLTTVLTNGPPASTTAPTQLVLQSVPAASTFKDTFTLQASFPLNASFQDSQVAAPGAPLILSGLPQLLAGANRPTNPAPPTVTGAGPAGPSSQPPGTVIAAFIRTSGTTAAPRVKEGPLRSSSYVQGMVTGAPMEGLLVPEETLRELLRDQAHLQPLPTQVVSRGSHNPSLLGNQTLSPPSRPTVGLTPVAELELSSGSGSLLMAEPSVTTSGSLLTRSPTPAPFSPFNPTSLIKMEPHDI
Sequence of HSF1 (Q00613 whole entry): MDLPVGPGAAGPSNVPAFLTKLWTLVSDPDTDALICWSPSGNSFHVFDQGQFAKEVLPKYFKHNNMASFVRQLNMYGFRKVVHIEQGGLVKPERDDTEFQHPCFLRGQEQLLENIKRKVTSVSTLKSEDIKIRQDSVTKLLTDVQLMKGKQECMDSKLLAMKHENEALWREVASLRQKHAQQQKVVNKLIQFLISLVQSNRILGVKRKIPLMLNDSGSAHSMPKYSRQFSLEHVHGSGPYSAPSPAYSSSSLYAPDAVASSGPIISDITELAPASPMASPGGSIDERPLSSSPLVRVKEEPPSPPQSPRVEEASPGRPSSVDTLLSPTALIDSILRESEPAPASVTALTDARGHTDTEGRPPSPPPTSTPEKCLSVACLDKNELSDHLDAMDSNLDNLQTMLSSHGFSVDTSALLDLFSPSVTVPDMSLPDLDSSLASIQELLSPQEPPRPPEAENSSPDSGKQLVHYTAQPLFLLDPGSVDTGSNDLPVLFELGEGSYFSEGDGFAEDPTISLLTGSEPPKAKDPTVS
Sequence of CRX (O43186 whole entry): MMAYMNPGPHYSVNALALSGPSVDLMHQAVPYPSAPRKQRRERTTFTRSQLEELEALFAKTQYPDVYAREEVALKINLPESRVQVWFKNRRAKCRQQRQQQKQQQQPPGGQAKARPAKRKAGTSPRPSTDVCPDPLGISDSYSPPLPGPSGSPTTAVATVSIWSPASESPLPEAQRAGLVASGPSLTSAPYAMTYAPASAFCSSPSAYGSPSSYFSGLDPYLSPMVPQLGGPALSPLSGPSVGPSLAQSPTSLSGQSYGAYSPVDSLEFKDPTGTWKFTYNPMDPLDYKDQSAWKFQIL
Sequence of ELF1 (P32519 whole entry): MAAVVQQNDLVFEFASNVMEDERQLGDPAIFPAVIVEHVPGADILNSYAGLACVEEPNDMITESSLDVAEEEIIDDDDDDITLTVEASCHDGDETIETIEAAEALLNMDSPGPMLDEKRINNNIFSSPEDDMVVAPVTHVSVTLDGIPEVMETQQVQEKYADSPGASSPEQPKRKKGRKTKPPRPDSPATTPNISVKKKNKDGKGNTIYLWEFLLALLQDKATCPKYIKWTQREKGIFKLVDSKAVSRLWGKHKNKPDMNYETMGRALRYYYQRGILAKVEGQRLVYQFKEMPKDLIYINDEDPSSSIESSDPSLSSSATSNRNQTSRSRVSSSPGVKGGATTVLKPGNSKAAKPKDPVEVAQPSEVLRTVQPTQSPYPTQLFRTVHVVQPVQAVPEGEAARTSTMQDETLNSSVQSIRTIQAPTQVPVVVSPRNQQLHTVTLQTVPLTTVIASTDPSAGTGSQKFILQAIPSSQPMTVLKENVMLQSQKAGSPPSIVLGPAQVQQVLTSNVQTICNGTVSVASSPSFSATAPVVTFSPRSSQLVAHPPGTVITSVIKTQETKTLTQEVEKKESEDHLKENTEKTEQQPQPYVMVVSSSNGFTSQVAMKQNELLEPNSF

On to TAGATT, for which the binding signal in the assay with FLI1 was 1.17 fold enrichment (6-mer frequency, TF over GST control); with ELK1, 1.2 fold enrichment (6-mer frequency, TF over GST control); with GABPA, 1.18 fold enrichment (6-mer frequency, TF over GST control); with ERG, 1.2 fold enrichment (6-mer frequency, TF over GST control); in the assay with ELF1 it was 1.17 fold enrichment (6-mer frequency, TF over GST control); in the assay with EHF it was 1.24 fold enrichment (6-mer frequency, TF over GST control). Further, the binding signal in the assay with SPI1 is 1.16 fold enrichment (6-mer frequency, TF over GST control); with SPIB it was 1.24 fold enrichment (6-mer frequency, TF over GST control); with FEV it was 1.14 fold enrichment (6-mer frequency, TF over GST control); with ETV5 it was 1.12 fold enrichment (6-mer frequency, TF over GST control); in the assay with HSF1, 2.19 fold enrichment (6-mer frequency, TF over GST control); with SPIC, 1.28 fold enrichment (6-mer frequency, TF over GST control). The binding signal is 1.19 fold enrichment (6-mer frequency, TF over GST control) with ELF4; 1.29 fold enrichment (6-mer frequency, TF over GST control) with ELK4; 1.13 fold enrichment (6-mer frequency, TF over GST control) with ETV2; 1.07 fold enrichment (6-mer frequency, TF over GST control) in the assay with ELF3; 2.29 fold enrichment (6-mer frequency, TF over GST control) with CRX; 1.22 fold enrichment (6-mer frequency, TF over GST control) with ETV1.
